Out of some 65,000 compounds screened, about 640 (0.98%) were called active. The entries come from a sample that favours actives as a whole. Unmarked numbers belong to inactive results.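 Rule for the calls: active = inhibition above a set limit, the mean inhibition across every tested compound plus 3 SD (cut at about 29% in these data); inactive = the rest.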

This passage reports inhibition results from PubChem BioAssay AID571 (The Scripps Research Institute Molecular Screening Center, 2007).

The target of this experiment is 5-hydroxytryptamine receptor 1E (Homo sapiens) (UniProt P28566). Description: blockade of human serotonin 5HT1E receptor – cell-based, HTS, primary screen (AID 571).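 Note: signal is the 460 over 535 nm emission ratio of beta-lactamase substrate; 0% = agonist plus DMSO wells and 100% = wells without agonist.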 Conditions: CHO 5-HT1E Ga15 NFAT-bla reporter, FRET, antagonist; at 6 µM; active compounds read high.
5-hydroxytryptamine receptor 1E (Homo sapiens), sequence (P28566 whole entry, looked up): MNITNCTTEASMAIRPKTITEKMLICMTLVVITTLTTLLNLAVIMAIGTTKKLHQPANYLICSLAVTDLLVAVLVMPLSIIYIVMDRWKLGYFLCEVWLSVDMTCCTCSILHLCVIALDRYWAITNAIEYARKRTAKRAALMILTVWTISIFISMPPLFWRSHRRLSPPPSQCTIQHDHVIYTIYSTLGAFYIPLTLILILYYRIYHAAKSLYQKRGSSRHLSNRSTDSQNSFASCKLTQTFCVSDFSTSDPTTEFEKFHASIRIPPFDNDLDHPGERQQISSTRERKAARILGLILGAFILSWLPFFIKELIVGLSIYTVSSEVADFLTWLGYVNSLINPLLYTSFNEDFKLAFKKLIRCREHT
Turning to `CCOc1ccccc1NC(=O)C1CCC(CNc2c(N3CCOCC3)c(=O)c2=O)CC1` (stereo unspecified), the inhibition was -7.97%.

As to `CCN(Cc1nc2ccccc2c(=O)[nH]1)Cc1cc(=O)oc2cc(C)c(C)cc12`, the inhibition was -2.39%.

In the case of `CC1(C)Cc2c(C#N)c(SCc3nc4ccccc4[nH]3)nc(N3CCOCC3)c2CO1`, the inhibition is 28.9% (active).

Regarding `CCOc1ccc(NC(=O)Nc2cc(C)on2)cc1`, the inhibition is -2.74%.

Regarding `Cc1cc(Nc2cccc(F)c2)n2ncnc2n1`, the inhibition was -1.52%.

In the case of `Cc1ccccc1NC(=O)Cc1nnc(SCC(=O)N2CCN(c3ccccc3)CC2)n1C`, the inhibition is 2.63%.

`CCOc1cc(CN2CCN(C(=O)CC(C)C)CC2)ccc1OC`: the inhibition is -2.34%.

As for `Cc1nnc(SCC(=O)NCc2cccs2)[nH]c1=O`, the inhibition was 2.95%.

With `CCSC1=C(C#N)C(=O)n2c1cc1c2CCCC1`, the inhibition was -0.37%.

For the compound `Cc1cc(C)n(-c2ccc(Cl)c(C(=O)O)n2)n1`, the inhibition was 4.5%.

For the compound `Cc1cc(NC(=O)c2cc(-c3cccs3)on2)nn1Cc1ccc(Cl)cc1`, the inhibition was -7.29%.

In the case of `OCc1n[nH]c(CO)n1`, the inhibition is 6.12%.

Consider `COCCNC(=O)CN(C(=O)CCC(=O)Nc1cc(C)on1)c1ccc(C)cc1C`, for which the inhibition was -0.23%.

In the case of `O=C(c1ccco1)N1CCN(CC(=O)N(C2CCCCC2)C2CCS(=O)(=O)C2)CC1` (stereo unspecified), the inhibition was 16.6%.

Regarding `C/C(CC(O)(/C=N/O)c1ccccc1)=N\O` (stereo unspecified), the inhibition was 1.85%.

As for `CC(=O)NC(C)(C)C1CC=C(C)/C(=N\O)C1` (stereo unspecified), the inhibition is 6.93%.

For `CN(C)c1nc(N)nc(CSc2nnnn2-c2cccc3ccccc23)n1`, the inhibition is 30.2% (active).

As for `CCCCOC(=O)c1ccc(N2C(=O)CC(N3CCN(C/C=C/c4ccccc4)CC3)C2=O)cc1` (stereo unspecified), the inhibition is -8.79%.

Take `COc1ccc(CSc2nc(N3CCOCC3)c3c(c2C#N)CC(C)(C)OC3)cc1`: the inhibition is -10.9%.

For `O=S(=O)(c1ccccc1)N(CC(O)CN1CCCCC1)c1ccccc1` (stereo unspecified), the inhibition was -17.2%.

With `O=C(Nc1cc(C(F)(F)F)ccc1Cl)c1cc(C2CC2)on1`, the inhibition is -9.73%.

As for `CCCCOc1ccc(C(C)(O)CCN2CCOCC2)cc1` (stereo unspecified), the inhibition is 2.45%.

Regarding `Cc1nc2sc(C(c3ccco3)N3CCC4(CC3)OCCO4)c(O)n2n1` (stereo unspecified), the inhibition was -11.1%.

Consider `COC(=O)c1ccc(CSc2nc3ccccc3c(=O)n2-c2cccc(OC)c2)o1`, for which the inhibition is 39.7% (active).

For `Cn1cnc2c1c(=O)n(Cc1c(Cl)cccc1Cl)c(=O)n2C`, the inhibition was 5.12%.

In the case of `CC12C(=O)N(n3cnnc3)C(=O)C1C1C=CC2C1` (stereo unspecified), the inhibition is 8.42%.

In the case of `CCOC(=O)c1cnc(-n2nc(C)cc2C)nc1Nc1cccc(C(C)=O)c1`, the inhibition is -0.9%.

In the case of `CCOC(=O)N1CCC(NC(=O)CN2C(=O)COc3ccc(C(C)(C)C)cc32)CC1`, the inhibition was -7.21%.

For `Cc1cccc(CSc2nnc(Cn3c(=O)sc4ccccc43)n2C)c1`, the inhibition was -7.45%.

As to `CC(C)OCCCNc1ncnc2c1[nH]c1ccc(F)cc12`, the inhibition is 35% (active).

In the case of `O=C(O)C1CC=C(Cl)CC1C(=O)NCc1ccccc1` (stereo unspecified), the inhibition is -3%.

As for `Fc1ccc2[nH]c3c(N4CCN(Cc5ccc6c(c5)OCO6)CC4)ncnc3c2c1`, the inhibition was 27.4%.

As for `COc1ccccc1-c1nc(C(F)(F)F)c(OC)o1`, the inhibition is -6.75%.

As for `O=C(CN1C(=O)COc2ccccc21)Nc1ccc(F)cc1`, the inhibition was 6.81%.

Take `Cc1ccc(S(=O)(=O)n2nc(OC(=O)C(C)(C)C)cc2N)cc1`: the inhibition was -1.76%.

`Cc1cccc(NC(=O)CN2CCCN(S(=O)(=O)c3ccc(Br)s3)CC2)c1`: the inhibition was 12.7%.

In the case of `O=C(NCc1ccco1)c1cccn2c(=O)c3cc(Br)ccc3nc12`, the inhibition was 11.4%.

As to `CCOc1ccc(C(=O)Nc2ccncc2)cc1`, the inhibition is 5.74%.

`Nc1nonc1-c1nc2ccccc2n1Cc1ccc(F)cc1`: the inhibition was 8.52%.

Turning to `O=C1CCCN1CCCNc1ncnc2c1[nH]c1ccccc12`, the inhibition is 4.24%.

In the case of `N=c1n(Cc2ccc(Cl)cc2)c2ccccc2n1CC(O)c1ccco1` (stereo unspecified), the inhibition was -1.68%.

Regarding `Cc1nnc(SCc2cc(=O)[nH]c(N3CCN(Cc4ccccc4)CC3)n2)s1`, the inhibition is -7.09%.

As for `CCOc1cc(-c2noc(CCC(=O)N3CCOCC3)n2)ccc1OC`, the inhibition was 8.36%.

Regarding `COc1cc(N=Cc2c(O)[nH]c3ccccc23)cc(OC)c1OC`, the inhibition was 4.31%.

Consider `Cc1ccc(-c2noc(CSc3nnnn3-c3ccccc3)n2)cc1`, for which the inhibition was 4.04%.

As for `COc1cc(OC)c(C(=O)Nc2ccc(N(C)C)cc2)cc1OC`, the inhibition was -7.5%.

For `CCCn1c(C(O)c2ccc(OCC)cc2)nc2ccccc21` (stereo unspecified), the inhibition is -10.8%.

As to `Cc1c(C(=O)NCCN2CCOCC2)sc2nc(-c3ccc(F)cc3)cn12`, the inhibition is -2.05%.

In the case of `COc1ccccc1N1CCN(C(=O)CN(Cc2ccc(Cl)cc2)S(C)(=O)=O)CC1`, the inhibition is -2.25%.

Turning to `Oc1ccc2nc(Cc3ccccc3)[nH]c2c1`, the inhibition was -16.1%.

As for `Cc1cccc(-n2nc3c(c2NC(=O)c2ccc(Br)o2)CSC3)c1C`, the inhibition was -0.62%.

Turning to `COC(=O)c1ccc(NC(=O)CSc2nnc(-c3ccncc3)n2C)cc1`, the inhibition is -4.91%.

As for `CC[C@H]1CN2CCc3cc(OC)c(OC)cc3[C@@H]2C[C@@H]1C[C@H]1NCCc2cc(OC)c(OC)cc21`, the inhibition was 92.4% (active).

As to `COc1ccc(-c2nnco2)cc1OC`, the inhibition was 3.01%.

`CCOC(=O)c1cc(-c2nnc(-c3cc(OC)c(OC)c(OC)c3)o2)c(C)nc1C`: the inhibition is -9.6%.

On to `CN1CCCC(OC(=O)COc2ccc(Br)cc2)C1` (stereo unspecified), for which the inhibition is -15.4%.

In the case of `COC(=O)c1c(NC(=O)CSc2nc3c(c(=O)n(C)c(=O)n3C)n2C(C)C)sc(C)c1C`, the inhibition is -1.61%.

As for `O=C(CC1CCCCC1)Nc1c2c(nn1-c1ccc(F)cc1)CS(=O)(=O)C2`, the inhibition was 3.57%.

For the compound `Cc1ccc(-n2ncc3c(N4CCN(c5ccc(F)cc5)CC4)ncnc32)c(C)c1`, the inhibition is 5.14%.

For `Cc1cc(C)n2nc(C(=O)Oc3ccc4c(c3)OCO4)nc2n1`, the inhibition was -5.31%.

Consider `Cc1ccc(-c2c3c(=O)n(C)c(=O)n(C)c3cn2-c2ccccc2O)cc1`, for which the inhibition is 4.09%.

`CCc1nnc(NC(=O)c2nc3nccc(C)n3n2)s1`: the inhibition was -0.48%.

As for `COC(=O)c1ccc(CSc2ccccc2C)o1`, the inhibition is 1.46%.

As for `Cc1cn(C2C=CC(CO)O2)c(=O)[nH]c1=O` (stereo unspecified), the inhibition is -4.28%.

Take `Oc1c(C(c2cccs2)N2CCN(c3ccc(F)cc3)CC2)sc2ncnn12` (stereo unspecified): the inhibition is -14%.

Take `CCc1nc(Nc2ccc3nccnc3c2)c2oc3ccccc3c2n1`: the inhibition was 51.6% (active).

On to `COc1ccc2[nH]c3c(=O)n(Cc4ccco4)cnc3c2c1`, for which the inhibition was 9.2%.

With `COc1ccccc1N(C(=O)Cn1nnc2ccccc21)C(C(=O)NCc1ccco1)c1ccc(C)o1` (stereo unspecified), the inhibition is 12.3%.

For the compound `COc1ccc(N=Cc2c(O)[nH]c3ccccc23)cc1OC`, the inhibition was -3.2%.

With `C=CCN(CC=C)C(=O)CN1C(=O)c2ccccc2C1=O`, the inhibition was 1.46%.

As to `COc1ccc(Nc2cc(C)nc(-n3nc(C)cc3C)n2)cc1`, the inhibition was 49% (active).

In the case of `COc1cccc(C(=O)Nc2c3c(nn2-c2cccc(C)c2C)CS(=O)(=O)C3)c1OC`, the inhibition was 29.9% (active).

Regarding `CC(=O)c1ccc(Oc2cc(C)nc(-n3nc(C)cc3C)n2)cc1`, the inhibition is 78.3% (active).

As to `CCOC(=O)c1c(C)oc2ccc(OCC(=O)N(CC)CC)cc12`, the inhibition was -6.18%.

`COCCNC(=O)C(c1ccc(C)o1)N(Cc1cccs1)C(=O)c1snc(C(N)=O)c1N` (stereo unspecified): the inhibition was -3.57%.

In the case of `CC(=O)NCCc1ccc(S(=O)(=O)N(C)C2CCS(=O)(=O)C2)cc1` (stereo unspecified), the inhibition was -8.57%.

For `O=C(CSc1nnc(-c2ccncc2)n1C1CCCCC1)Nc1ccccc1`, the inhibition is -9.37%.

`COc1ccc(S(=O)(=O)N(C)CC(=O)Nc2ccc3c(c2)OCCO3)cc1OC`: the inhibition is 10.4%.

Consider `COc1ccc(C(=O)NCCc2ccc(S(N)(=O)=O)cc2)cc1OC`, for which the inhibition is 12.5%.

With `CCn1c(=O)cc(OCC(=O)NCCCN2CCN(c3cccc(Cl)c3)CC2)c2ccccc21`, the inhibition is -1.38%.

Regarding `Cc1ccc(Nc2cc(=O)n(C3CCCCC3)c(=O)[nH]2)cc1C`, the inhibition was -5.13%.

Take `CCn1c(Cc2ccccc2)nnc1SCC(=O)Nc1ccccc1`: the inhibition is -6.68%.

With `Cc1cc(NCc2ccco2)n2c(nc3ccccc32)c1C#N`, the inhibition was 11.1%.

As to `O=C(Cn1c(=S)nc2ccccn21)N1CCc2ccccc2C1`, the inhibition is -1.67%.

Consider `Cc1ccc(-n2nc(-c3ccco3)cc2C(=O)NCc2cccnc2)cc1`, for which the inhibition is 30.4% (active).

As for `CCC(C)NC(=O)N[C@@H](CCSC)C(=O)O` (stereo partly specified), the inhibition is -2.48%.

Turning to `CN=C1SC(C(=O)O)CC(=O)N1C` (stereo unspecified), the inhibition was 1.76%.

Regarding `CC(C)(C)C(=O)CCN1C(=O)C2(OCCO2)c2ccccc21`, the inhibition was -0.27%.

Take `NC(=O)C1(N2CCCCC2)CCN(C(=O)c2ccc(C#Cc3ccccc3)o2)CC1`: the inhibition was 2.52%.

In the case of `COc1cc(NS(=O)(=O)c2ccccc2)ccc1-n1nc(C)cc1C`, the inhibition was -6.22%.

As for `COc1ccc(OC)c(N=Cc2c(O)[nH]c3ccccc23)c1`, the inhibition is 39.8% (active).

Take `CCN(CC(=O)NCc1cccs1)c1nnnn1-c1ccccc1`: the inhibition was 28.8% (active).

In the case of `COc1ccc(C)cc1S(=O)(=O)NC1CCCCC1`, the inhibition was -3.9%.

Turning to `Cc1noc(C)c1S(=O)(=O)NCCc1ccc(S(N)(=O)=O)cc1`, the inhibition was -6.61%.

As for `Cn1c(-c2ccco2)nc2cc3ccccc3cc21`, the inhibition was 1.87%.

With `COC(=O)C1(S(=O)(=O)C2(C(=O)OC)CCCC2)CCCC1`, the inhibition is -13%.

Usually inhibition stands for the change of the read-out against control, counted positive when it falls.
